This is an account of results in PubChem BioAssay (Tox21).

The source made the active and inactive calls. The call rests on the fitted dose curve; in most records, active means well fitted activation curve with a large enough effect in the repeat runs; inconclusive means weak or mixed curves; inactive means flat fitted curve, though single readings scatter.
On the % scale 0 is the no-effect control and ±100 the full control effect.

The nature of this assay: A CellTox Green Cytotoxicity Assay to monitor cytotoxicity in HEK293 cells - 0 hour (AID 1224869). Further: nearly all actives have a fitted effect of over 50% in size. The settings on record: CellTox Green fluorescence; series mostly up to 76.8 µM; cytotoxicity: at the top concentration. The source says: National Center for Advancing Translational Sciences [NCATS]
NIH Chemical Genomics Center [NCGC]
U.S. Environmental Protection Agency [EPA]
National Institutes of Environmental Health Sciences [NIEHS]
National Toxicology Program [NTP]
Cell-based models are critical for drug discovery. Determining the natural cytotoxic effects resulting from test compounds is an essential research activity. A CellTox Green Cytotoxicity Assay to monitor cytotoxicity in real time of continues cell culture during 40 hours of the compound treatment was used to screen Tox21 10K library compounds in Hek293 cells. CellTox Green Cytotoxicity Assay is a nonlytic, homogeneous, biofluorescent method to measure cytotoxicity in cell culture after experimental manipulation. The assay system uses a proprietary asymmetric cyanine dye that is excluded from viable cells but preferentially stains the dead cell's DNA. […] Viable cells produce no appreciable increases in fluorescence. Therefore, the fluorescence signal produced by the binding interaction with dead cell DNA is proportional to cytotoxicity.
The mixture of Hek293 cell suspension and reagents were dispensed at 600cells/6 ul/well in 1536-well tissue culture treated black solid bottom plates using a Multidrop dispenser. After the assay plates were incubated at a 37 C/5% CO2 incubator for 5 hours, 23 nL of compounds dissolved in DMSO, positive and negative controls was transferred to the assay plate by a pintool work station. The plates were incubated at 37 C for 40 hours. The fluorescence intensity were measured at 0h, 8h, 16h, 24h, 32h and 40h time points using ViewLux plate reader during compound treatment.
In the case of `CC(=O)[O-].CC(=O)[O-].CC(=O)[O-].[Cr+3]`, the “cytotoxicity” value is 0.131% (inactive). Same read-out and setting: next, `O=[N+]([O-])C(Br)Br`: -10.7% (inactive); `CC(C)[C@@H](Nc1ccc(C(F)(F)F)cc1Cl)C(=O)OC(C#N)c1cccc(Oc2ccccc2)c1` (stereo not given in full): -1.76% (inactive); `CC(C)(C)c1ccc(OP(=O)(Oc2ccccc2)Oc2ccccc2)cc1`: -4.82% (inactive). With `NC(=O)C(Cl)Cl`, the “cytotoxicity” value was -3.19% (inactive). `COC(=O)c1ccccc1S(=O)(=O)NC(=O)Nc1nc(C)nc(OC)n1`: the “cytotoxicity” value is 6.29% (inactive). Regarding `CCCCCCCCCCCCCCn1cc[n+](C)c1`, the Potency entry is “inactive”. For `COP(=O)(OC)O/C(=C\Cl)c1cc(Cl)c(Cl)cc1Cl`, the “cytotoxicity” value is -1.4% (inactive). For the compound `CC(=O)[O][Pb]([c]1ccccc1)([c]1ccccc1)[c]1ccccc1`, the “cytotoxicity” value is 0.618% (inactive). In the case of `CCC1(CC)C(=O)N=C(O)NC1=O`, the “cytotoxicity” value is 2.07% (inactive). On the same count and under the same terms, next, `CSC(=O)c1c(C(F)F)nc(C(F)(F)F)c(C(=O)SC)c1CC(C)C`: -0.925% (inactive); `Oc1cccc(Cl)c1Cl`: -0.748% (inactive); `O=C1C[C@@H]2OCC=C3CN4CC[C@]56c7ccccc7N1[C@H]5[C@H]2[C@H]3C[C@H]46`: 1.36% [at 35.3 µM] (inactive).

With `CCCCCON=O`, the “cytotoxicity” value was 4.75% (inactive). For `CN1CCc2cc(Cl)c(O)cc2[C@H]2c3ccccc3CC[C@@H]21`, the “cytotoxicity” value is -0.171% [at 35.3 µM] (inactive). Same read-out and setting: next, `COc1ccc2[nH]cc(CCN(C(C)C)C(C)C)c2c1`: 0.547% (inactive); `Brc1ccc(Oc2ccc(Br)cc2Br)c(Br)c1`: 1.54% (inactive); `COC(=O)c1cc(Oc2ccc(Cl)cc2Cl)ccc1[N+](=O)[O-]`: -2.61% (inactive).

Consider `CCN1CCC2(CC1)COc1cc3c(cc12)N(C(=O)c1ccc(-c2ccc(-c4nnc(C)o4)cc2C)cc1)CC3`, for which the “cytotoxicity” value was 0.476% (inactive). As to `CC(=O)[O-].CC(=O)[O-].CC(=O)[O-].[Sb+3]`, the cytotoxicity was -0.412% [at 2.72 µM] (inactive). For `CCOP(=S)(OCC)Oc1cc(C)nc(N(CC)CC)n1`, the “cytotoxicity” value is 9.17% (inactive). On the same count and under the same terms, the value for `FC(F)C(F)(F)OCC(Cn1cncn1)c1ccc(Cl)cc1Cl` (stereo not given) was -2.31% (inactive). Consider `C[C@]12C/C(=C/O)C(=O)C[C@@H]1CC[C@@H]1[C@@H]2CC[C@@]2(C)[C@H]1CC[C@]2(C)O`, for which the Potency result is “inactive”. Take `ClSC(Cl)(Cl)Cl`: the “cytotoxicity” value is 0.38% (inactive).

In the case of `CCN(CC)Cc1nccn1-c1ccc([N+](=O)[O-])cc1C(=O)c1ccccc1Cl`, the “cytotoxicity” value is 11.4% [at 35.3 µM] (inactive). `CC(C)C(Br)C(=O)NC(N)=O` (stereo not given): the “cytotoxicity” value was 1.38% [at 35.3 µM] (inactive). With `CCOC(=O)Cc1ccccc1`, the “cytotoxicity” value was 0.442% (inactive). Still for that read-out and setting: next, `OCC(Br)CBr` (stereo not given): 4.08% (inactive). On the same count and under the same terms, next, `O=[N+]([O-])c1cccc2cccc([N+](=O)[O-])c12`: -6.01% (inactive). Same read-out and setting: the value for `Clc1c(Cl)c(Cl)c(Cl)c(Cl)c1Cl` was -0.372% [at 6.97 µM] (inactive). `COc1ccc2c(c1OC)C(=O)O[C@@H]2[C@H]1c2cc3c(cc2CCN1C)OCO3`: the “cytotoxicity” value is 4.35% (inactive). The same measure, in the same setting: next, `COC(=O)C(C)N(C(=O)c1ccco1)c1c(C)cccc1C` (stereo not given): 2.9% (inactive); `CCc1cccc(C)c1N(C(=O)CCl)[C@@H](C)COC`: -5.32% (inactive); `O=[N+]([O-])c1cc(C(F)(F)F)c(Cl)c([N+](=O)[O-])c1Nc1ncc(C(F)(F)F)cc1Cl`: -12.4% (inactive).

For `CC(=O)[O-].CC(=O)[O-].[Co+2]`, the “cytotoxicity” value was -2.08% (inactive).

As for `Cc1nn(-c2cc(NS(C)(=O)=O)c(Cl)cc2Cl)c(=O)n1C(F)F`, the “cytotoxicity” value was -4.82% (inactive). In the case of `N#CCCl`, the “cytotoxicity” value was 0.008% (inactive). Still for that read-out and setting: the value for `COc1c2c(cc3c1OCO3)CCN(C)C2` was -6.92% [at 35.3 µM] (inactive). On to `O.O.O.O.O.O.O.O=S(=O)([O-])[O-].[Co+2]`, for which the “cytotoxicity” value is -8.13% (inactive).

Consider `C#CCC1=C(C)C(OC(=O)C2C(C=C(C)C)C2(C)C)CC1=O` (stereo not given), for which the “cytotoxicity” value was -1.57% (inactive).
